One experiment deals with Albumin (Bos taurus) (UniProt P02769). Kind of experiment: compounds binding labelled BSA control protein – biochemical, small-molecule microarray, Alexa647 label, 635/667 nm fluorescence, artefact control for SMM control protein annotation, profiling panel (AID 1118).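 Note: score merges 667 nm emission intensity and signal-to-noise per printed compound spot.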 Particulars: BSA-A647 binding, fluorescence 635 nm, higher = more signal.
Experiment [1] is described as follows: probe aXIP binding to arrayed compounds – biochemical, NeuroSMM set, 635/667 nm fluorescence, primary screen (AID 1119).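 Note: probe is the protein aXip251-270 applied at 1 µg/mL to compound-printed slides; binding of probe to printed compounds measured as 667 nm fluorescence plus signal to noise.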 The conditions noted are these: small-molecule microarray, higher = more signal, called active from +8 up or from −8 down.
Experiment [2] can be described thus: probe aNOTCH3 binding on compound microarray – biochemical, small-molecule microarray, 635/667 nm fluorescence, primary screen (AID 1120).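 Note: probe is a biotin-tagged antibody raised against NOTCH3 rather than NOTCH3 protein; score merges spot fluorescence near 667 nm with spot signal to noise.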 Particulars: higher = more signal.
A short description of experiment [3]: probe aNOTCH2 binding on compound microarray – biochemical, small-molecule microarray, 635/667 nm fluorescence, primary screen (AID 1121).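 Note: score merges feature fluorescence read at 667 nm with its signal to noise.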 Particulars: higher = more signal.
Experiment [4] deals with Carbonic anhydrase 2 (Homo sapiens) (UniProt P00918). Kind of experiment: compounds binding carbonic anhydrase 2 – biochemical, small-molecule microarray, Alexa647-labelled CAII, profiling panel (AID 1122). The conditions noted are these: CAII-A647 binding fluorescence, higher = more signal.
Experiment [5] in a line: COS7 lysate on small-molecule microarray, probe aHis, 635 nm (AID 1123).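 Note: z-score combines 667nm fluorescence intensity with signal-to-noise per printed compound spot.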 The conditions noted are these: COS7 cell lysate, fluorescence, higher = more signal.
The nature of experiment [6]: probe aLAP1 signal on lysate-treated microarray – cell lysate, small-molecule microarray, COS7 lysate, primary screen (AID 1124).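 Note: lysate comes from COS7 cells expressing LAP1 and is applied at 0.3 µg/mL; score merges spot fluorescence near 667 nm with signal-to-noise over triplicate slides.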 Particulars: probe aLAP1, fluorescence, higher = more signal.
The test system of a further experiment is Sam68 (KHDRBS1). Kind of experiment: compounds binding KHDRBS1 protein – biochemical, small-molecule microarray, 635 nm fluorescence, primary screen (AID 1125).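 Note: score merges 667 nm channel intensity with signal to noise over triplicate slides.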 Particulars: higher = more signal.
Experiment [7] has as its system Chordin-like protein 2 (CHRDL2). Kind of experiment: compounds binding chordin-like 2 – biochemical, small-molecule microarray, 635 nm fluorescence, primary screen (AID 1126).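 Note: printed compound slides probed with Chrdl2 protein at 4 µg/mL for 1 h at 4 C; score merges 667 nm emission intensity with signal to noise over three replicate slides.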 The conditions noted are these: fluorescence 635 nm, higher = more signal.
Experiment [8] concerns the target Concanavalin-A (Canavalia ensiformis) (UniProt P02866). Kind of experiment: compounds binding concanavalin A lectin – biochemical, small-molecule microarray, Alexa647 label, 635 nm, artefact control for SMM control protein annotation, primary screen (AID 1127).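 Note: z combines 667 nm emission intensity with signal-to-noise across three replicate slides.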 The conditions noted are these: ConA-A647 binding fluorescence, higher = more signal.
The nature of experiment [9]: compounds binding Alexa647 anti-His antibody – biochemical, small-molecule microarray, 635 nm fluorescence, artefact control for SMM control protein annotation, primary screen (AID 1128).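 Note: score merges feature fluorescence with signal-to-noise for each printed compound spot.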 Particulars: higher = more signal.
Experiment [10] has as its system Human papillomavirus type 1a E7 protein (residues 1-88). Kind of experiment: HPV1a E7 small-molecule binders, primary screen, biochemical, small-molecule microarray, residues 1-88, 635 nm (AID 1129). The conditions noted are these: small-molecule microarray binding, fluorescence 635 nm; higher = more signal.
Experiment [11] addresses Focal adhesion kinase 1 (Homo sapiens) (UniProt Q05397). Kind of experiment: PTK2 protein binding on printed compound slides – biochemical, small-molecule microarray, 635/667 nm fluorescence, BSA, DTT, primary screen (AID 1130).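 Note: composite of spot emission at 667 nm and signal to noise over triplicate slides.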 The conditions noted are these: 635 nm fluorescence, higher = more signal.
In experiment [12] the test system is Fibrinogen (Alexa647-labelled). Kind of experiment: Alexa647-fibrinogen binding to printed small molecules – biochemical, small-molecule microarray, 635/667 nm fluorescence, artefact control for SMM control-protein annotation, profiling panel (AID 1131).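 Note: z-score merges 667 nm fluorescence with per-spot signal-to-noise over triplicate slides.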 Particulars: fibrinogen-A647 binding fluorescence, higher = more signal.
Experiment [13] addresses Follistatin (Homo sapiens) (UniProt P19883). Kind of experiment: FST protein binding to printed compounds – biochemical, small-molecule microarray, 635/667 nm fluorescence, primary screen (AID 1132). The conditions noted are these: 635 nm fluorescence, higher = more signal.
The target of experiment [14] is Fibroblast growth factor 2 (Homo sapiens) (UniProt P09038). Kind of experiment: basic fibroblast growth factor binding to printed compounds – biochemical, small-molecule microarray, 635/667 nm fluorescence, primary screen (AID 1133). Particulars: FGF2, fluorescence 635/667, higher = more signal.
Experiment [15] in a line: JC-1 mitochondrial potential readout, lung cancer cells – cell-based, A549, JC-1 fluorescence, basal, 24 h, 100 nL, profiling panel (AID 1138).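 Note: A549 lung adenocarcinoma cells under basal conditions with no added stimulus; test concentration not given here.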 The conditions noted are these: higher = more signal.
The test system of another experiment is Lefty1. Kind of experiment: Lefty1 protein binding to printed compounds – biochemical, small-molecule microarray, 635/667 nm fluorescence, primary screen (AID 1139). Particulars: fluorescence 635/667, higher = more signal.
Experiment [16] concerns wheat germ agglutinin (Triticum aestivum), Alexa647-labelled. Kind of experiment: Alexa647-WGA lectin binding to printed small molecules – biochemical, small-molecule microarray, 635/667 nm fluorescence, artefact control for SMM control-protein annotation, profiling panel (AID 1140).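 Note: score merges 667 nm feature emission with signal to noise over triplicate slides.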 The conditions noted are these: WGA-A647 binding, 635 nm fluorescence, higher = more signal.

Experiment [17] has as its target Luciferin 4-monooxygenase (Photinus pyralis) (UniProt P08659). Kind of experiment: inhibition of purified Photinus pyralis luciferase – biochemical, luminescence, purified enzyme, 2006 set, primary screen (AID 1141).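 Note: cell-free assay with purified firefly luciferase at 100 ng per well in PBS; test concentration not given here.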 Particulars: purified firefly luciferase, SteadyGlo luminescence, 30 min; higher = more signal, called active from +8 up or from −8 down.

Activity calls are given as the source filed them.

Follistatin (Homo sapiens), sequence (P19883 whole entry, looked up): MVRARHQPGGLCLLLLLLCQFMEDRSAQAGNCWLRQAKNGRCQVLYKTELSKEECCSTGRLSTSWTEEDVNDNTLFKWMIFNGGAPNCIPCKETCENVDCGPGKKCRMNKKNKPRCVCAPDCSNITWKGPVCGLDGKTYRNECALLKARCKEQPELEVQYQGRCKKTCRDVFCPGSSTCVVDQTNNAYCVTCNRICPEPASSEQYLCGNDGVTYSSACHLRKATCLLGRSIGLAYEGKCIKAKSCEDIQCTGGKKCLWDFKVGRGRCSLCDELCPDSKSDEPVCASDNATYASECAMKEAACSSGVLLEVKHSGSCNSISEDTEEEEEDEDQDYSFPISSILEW
Focal adhesion kinase 1 (Homo sapiens), sequence (Q05397 whole entry, looked up): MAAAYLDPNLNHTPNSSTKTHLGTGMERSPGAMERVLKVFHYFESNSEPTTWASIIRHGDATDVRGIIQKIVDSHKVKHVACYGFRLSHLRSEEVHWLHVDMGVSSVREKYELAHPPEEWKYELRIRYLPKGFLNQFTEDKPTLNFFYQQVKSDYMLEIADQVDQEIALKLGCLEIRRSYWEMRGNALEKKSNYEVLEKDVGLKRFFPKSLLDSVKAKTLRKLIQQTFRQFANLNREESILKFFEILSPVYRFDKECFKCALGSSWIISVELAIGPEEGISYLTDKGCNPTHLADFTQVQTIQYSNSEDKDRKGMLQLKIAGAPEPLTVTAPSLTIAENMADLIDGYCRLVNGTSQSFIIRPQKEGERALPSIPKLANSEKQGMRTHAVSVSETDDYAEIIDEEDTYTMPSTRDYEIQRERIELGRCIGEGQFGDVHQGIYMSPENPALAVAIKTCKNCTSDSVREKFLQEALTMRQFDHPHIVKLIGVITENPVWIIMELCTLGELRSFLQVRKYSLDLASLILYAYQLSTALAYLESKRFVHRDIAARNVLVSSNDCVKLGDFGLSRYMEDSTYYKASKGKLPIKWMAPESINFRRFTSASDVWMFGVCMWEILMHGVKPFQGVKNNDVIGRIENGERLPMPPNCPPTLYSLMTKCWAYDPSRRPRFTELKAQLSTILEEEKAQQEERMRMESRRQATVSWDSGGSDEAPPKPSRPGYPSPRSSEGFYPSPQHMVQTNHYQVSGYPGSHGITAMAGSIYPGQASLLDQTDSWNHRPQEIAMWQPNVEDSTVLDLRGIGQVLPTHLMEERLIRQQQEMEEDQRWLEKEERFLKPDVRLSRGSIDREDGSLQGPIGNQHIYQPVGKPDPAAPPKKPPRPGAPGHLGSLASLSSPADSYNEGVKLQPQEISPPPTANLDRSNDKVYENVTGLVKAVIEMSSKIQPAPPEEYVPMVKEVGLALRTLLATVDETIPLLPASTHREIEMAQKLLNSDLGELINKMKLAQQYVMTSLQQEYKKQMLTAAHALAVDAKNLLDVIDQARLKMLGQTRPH
Luciferin 4-monooxygenase (Photinus pyralis), sequence (P08659 whole entry, looked up): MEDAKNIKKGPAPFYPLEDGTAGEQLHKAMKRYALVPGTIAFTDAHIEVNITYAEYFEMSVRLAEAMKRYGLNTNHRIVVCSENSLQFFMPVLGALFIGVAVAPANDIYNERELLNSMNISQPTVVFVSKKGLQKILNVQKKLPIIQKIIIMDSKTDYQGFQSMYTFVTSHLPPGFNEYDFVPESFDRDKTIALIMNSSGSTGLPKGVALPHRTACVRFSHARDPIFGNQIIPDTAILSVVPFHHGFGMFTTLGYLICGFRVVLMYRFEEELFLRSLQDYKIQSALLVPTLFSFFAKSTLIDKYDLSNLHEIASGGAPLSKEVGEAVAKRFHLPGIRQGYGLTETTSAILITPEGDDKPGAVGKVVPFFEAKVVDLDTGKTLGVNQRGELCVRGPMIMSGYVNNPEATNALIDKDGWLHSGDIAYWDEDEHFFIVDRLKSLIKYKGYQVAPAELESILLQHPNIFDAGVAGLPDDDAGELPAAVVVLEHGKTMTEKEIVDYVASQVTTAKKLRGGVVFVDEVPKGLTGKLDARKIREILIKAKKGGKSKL
Fibroblast growth factor 2 (Homo sapiens), sequence (P09038 whole entry, looked up): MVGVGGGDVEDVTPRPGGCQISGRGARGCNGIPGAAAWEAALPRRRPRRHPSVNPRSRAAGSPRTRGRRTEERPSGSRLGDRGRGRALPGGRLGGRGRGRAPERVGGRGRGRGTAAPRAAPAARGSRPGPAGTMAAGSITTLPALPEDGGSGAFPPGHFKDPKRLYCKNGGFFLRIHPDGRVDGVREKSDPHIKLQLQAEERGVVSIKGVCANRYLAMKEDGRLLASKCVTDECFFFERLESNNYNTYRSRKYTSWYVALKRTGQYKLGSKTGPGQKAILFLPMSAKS
Albumin (Bos taurus), sequence (P02769 whole entry, looked up): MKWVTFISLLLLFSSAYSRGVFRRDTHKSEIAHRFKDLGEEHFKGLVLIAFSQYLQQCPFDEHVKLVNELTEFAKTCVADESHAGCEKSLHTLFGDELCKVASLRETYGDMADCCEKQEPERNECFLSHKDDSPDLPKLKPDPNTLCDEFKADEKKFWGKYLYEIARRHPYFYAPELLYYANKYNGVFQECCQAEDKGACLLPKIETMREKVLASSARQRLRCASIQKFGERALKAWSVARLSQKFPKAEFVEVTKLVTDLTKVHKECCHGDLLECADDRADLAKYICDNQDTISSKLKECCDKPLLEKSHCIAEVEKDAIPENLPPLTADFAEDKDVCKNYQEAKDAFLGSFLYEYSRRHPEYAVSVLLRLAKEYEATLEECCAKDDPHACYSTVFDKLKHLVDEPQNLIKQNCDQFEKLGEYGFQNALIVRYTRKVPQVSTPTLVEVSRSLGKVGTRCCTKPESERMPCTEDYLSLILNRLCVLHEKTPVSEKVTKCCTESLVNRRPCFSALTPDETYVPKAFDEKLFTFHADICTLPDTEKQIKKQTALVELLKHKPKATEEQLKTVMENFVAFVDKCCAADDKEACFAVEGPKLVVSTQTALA
Concanavalin-A (Canavalia ensiformis), sequence (P02866 whole entry, looked up): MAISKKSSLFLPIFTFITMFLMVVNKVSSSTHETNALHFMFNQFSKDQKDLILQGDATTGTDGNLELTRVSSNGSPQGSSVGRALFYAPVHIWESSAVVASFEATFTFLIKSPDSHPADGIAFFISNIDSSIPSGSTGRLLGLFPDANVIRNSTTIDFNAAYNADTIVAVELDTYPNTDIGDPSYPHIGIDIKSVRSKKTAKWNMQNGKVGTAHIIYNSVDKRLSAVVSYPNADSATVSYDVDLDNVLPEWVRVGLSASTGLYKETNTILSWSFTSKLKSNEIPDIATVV

Turning to `CN(C)CCCCCCNC(=O)[C@@H]1C[C@@H]2C(=O)N[C@@H](Cc3ccccc3)C(=O)N2[C@@H]1c1cccc(OCCO)c1`, the composite z-score with Albumin (Bos taurus) was -0.0152; in experiment [2], 0.0715; in experiment [3], -0.0793; in experiment [4], 0.784; in [5], 2.51; in experiment [6] it was 0.142. Moreover, the composite z-score amounted to 1.31 in the experiment on Sam68 (KHDRBS1); 0.711 in [7]; 1.11 in experiment [8]; 2.13 in experiment [9]; 1.05 in experiment [10]; 1.81 in experiment [11]. Besides, the composite z-score in experiment [12] was 0.105; in experiment [13] it was 0.699; in [14], 0.886; in the experiment with Lefty1, 0.729; in [16], 0.346. In addition, the composite Z-score in experiment [1] was 0.816 (inactive). The z-score in [15] was -0.37; in experiment [17], -0.0196 (inactive).
On to `CCN(CC)c1ccc(N2CC=CC34O[C@@H]5C=CCOC(=O)[C@@H]5[C@H]3C(=O)N(CCCCCO)[C@@H]4C2=O)cc1` (stereo not given in full), for which the composite z-score with Albumin (Bos taurus) is 0.347; in experiment [2], -0.193; in [3] it was -0.146; in experiment [4] it was 0.861; in experiment [5] it was 1.17; in experiment [6], 1.04. Moreover, the composite z-score is -0.0514 with Sam68 (KHDRBS1); -1 in experiment [7]; -1.47 in [8]; 3.37 in experiment [9]; -0.959 in [10]; -0.0973 in experiment [11]. The composite z-score in experiment [12] was -1.59; in [13], -0.915; in experiment [14], -0.551; in the experiment on Lefty1, -0.439; in [16], -0.559. Further, the composite Z-score in experiment [1] was 1.21 (inactive). For the same compound, the figures for the z-score in experiment [15] and in experiment [17] were 1.24 and -0.439 (inactive), respectively.
Consider `COCCn1c(C(=O)N2CCCC2)cc2c1C[C@H]1CN(C(=O)c3ccccc3)[C@@](Cc3ccc(OC)cc3)(C(=O)OC)[C@@H]21`, for which the composite z-score is 1.11 with Albumin (Bos taurus); 0.512 in [2]; 0.384 in experiment [3]; 0.868 in [4]; 2.11 in experiment [5]; 1.11 in experiment [6]. Further, the composite z-score in the experiment with Sam68 (KHDRBS1) was 0.424; in experiment [7], -0.975; in [8] it was 1.05; in experiment [9] it was 2.34; in experiment [10], 1.02; in experiment [11] it was 1.89. Further, the composite z-score in [12] was 0.632; in experiment [13], 0.417; in [14], -0.552; in the experiment on Lefty1 it was -0.0277; in [16], 1.06. Moreover, in experiment [1], the composite Z-score is 0.433 (inactive). Further, the z-score in experiment [15] is 0.766; in experiment [17], 0.438 (inactive).
Consider `COC(=O)c1nc2oc1CC[C@@H](CO)NC(=O)N(C)Cc1cn(nn1)C[C@H](Cc1ccccc1)NC2=O`, for which the composite z-score with Albumin (Bos taurus) was 0.775; in [2], -0.256; in experiment [3], -0.152; in experiment [4] it was 0.942; in experiment [5] it was 1.02; in experiment [6] it was 0.483. Further, the composite z-score in the experiment with Sam68 (KHDRBS1) is 0.178; in experiment [7], 0.376; in experiment [8], 0.667; in [9] it was 0.0255; in [10] it was -0.151; in [11], -0.242. The composite z-score was 0.0318 in experiment [12]; 0.905 in experiment [13]; 1.06 in [14]; 0.17 with Lefty1; 0.536 in experiment [16]. The composite Z-score in [1] is -0.275 (inactive). Further, the z-score in [15] was 0.457; in experiment [17] it was 0.376 (inactive).
In the case of `COc1ccc([Si](C)(C)[C@H]2[C@H](CCO)O[C@@]3(C(=O)N(Cc4ccccc4)c4ccc(N5C(=O)COc6ccccc65)cc43)[C@@H]2C)cc1`, the composite z-score with Albumin (Bos taurus) is 0.449; in experiment [2] it was -0.0431; in experiment [3], -0.0552; in [4] it was 0.443; in [5], 0.69; in [6], 0.11. Besides, the composite z-score in the experiment with Sam68 (KHDRBS1) was -0.101; in experiment [7], -0.516; in experiment [8], 0.211; in [9], -0.12; in experiment [10], -0.127; in [11] it was -0.0125. Besides, the composite z-score in experiment [12] is 0.26; in [13], -0.242; in [14] it was -0.116; with Lefty1, -0.0702; in experiment [16], 1.1. In experiment [1], the composite Z-score was 0.412 (inactive). The z-score in experiment [15] was 0.771; in experiment [17] it was -0.369 (inactive).
Take `C=C(CCCC)/C(=C/C[C@H](OC(C)=O)c1ccc(CO)o1)c1cc(C(=O)OC)ccc1OC`: the composite z-score is 0.588 with Albumin (Bos taurus); 0.133 in experiment [2]; -0.149 in [3]; 0.694 in experiment [4]; 0.699 in [5]; 0.53 in [6]. The composite z-score with Sam68 (KHDRBS1) turned out to be 1.17; in [7], 0.323; in experiment [8] it was 0.902; in [9], 0.683; in experiment [10] it was 0.596; in [11] it was 0.0945. In addition, the composite z-score in experiment [12] stood at 0.579; in experiment [13], 1.29; in experiment [14], 0.708; in the experiment with Lefty1, 1.42; in experiment [16], 0.789. Besides, the composite Z-score in [1] was 0.297 (inactive). Further, the values for the z-score in experiment [15] and in [17] were -0.925 and -1.45 (inactive), respectively.
As to `C=CC[C@@]1(C(=O)NCc2ccccc2)N=C(c2ccc(OCCCO)cc2)O[C@@H]1c1ccccc1CN=[N+]=[N-]`, the composite z-score with Albumin (Bos taurus) was found to be 0.889; in experiment [2] it was 0.525; in experiment [3], 0.117; in [4], 0.721; in experiment [5], 2.95; in experiment [6] it was 0.88. The composite z-score in the experiment with Sam68 (KHDRBS1) was 1.26; in experiment [7] it was -0.58; in [8] it was 1.03; in experiment [9], 1.8; in experiment [10] it was 1.22; in [11], 1.06. Moreover, the composite z-score was 0.995 in experiment [12]; 1.29 in experiment [13]; -0.204 in [14]; -0.0518 with Lefty1; 0.888 in experiment [16]. The composite Z-score in experiment [1] is 1.01 (inactive). In addition, the z-score in experiment [15] is 0.903; in [17] it was -0.876 (inactive).
Regarding `CCCCCCCCCCC(O)C1C=CC2C(=O)N(c3ccccc3)C(=O)C2N1Nc1ccc([N+](=O)[O-])cc1` (stereo not given), the composite z-score was 0.804 in the experiment with Albumin (Bos taurus); 0.216 in experiment [2]; -0.0984 in experiment [3]; 0.594 in experiment [4]; 1.63 in [5]; 0.109 in [6]. Moreover, the composite z-score in the experiment with Sam68 (KHDRBS1) was 1.31; in [7] it was -0.301; in experiment [8] it was 1.05; in experiment [9], 0.774; in [10], 1.22; in [11] it was 0.525. Also, the composite z-score turned out to be 0.992 in experiment [12]; 0.8 in experiment [13]; 0.378 in experiment [14]; 0.371 with Lefty1; 0.56 in experiment [16]. Further, the composite Z-score in experiment [1] was 0.568 (inactive). Also, the z-score in experiment [15] was 2.09; in [17] it was 1.86 (inactive).

Source of the values: PubChem BioAssay.
